{"source": "the supplement of paper PMC11417369", "note": "± gives the standard deviation of the averaged measurements. Whole data set: some 25,000 sequences, median “ln(normalized median fluorescence intensity)” near 8.6, cut for the highest 2% near 10. The list comes from a sample in which the highest values are over-represented; it also holds similar and randomly drawn sequences.", "data": [{"system": "PfAP2-EXP AP2 domain (GST-tagged)", "assay": "gcPBM binding intensity (ln(normalized median fluorescence intensity)); higher = stronger DNA binding", "method_in_brief": "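Binding intensity values are the highest Masliner-normalised natural-log median intensity among replicate spots of either probe orientation. The binding step lasted 1 h in 1× PBS with 1% milk, 0.2 mg/ml BSA, 0.5% salmon testes DNA and 0.03% Triton X-100, using GST-tagged P. falciparum DNA-binding domains expressed in E. coli on an Agilent 4 × 180k array of primer-extended double-stranded 36-bp intergenic genomic probes plus negative controls. Alexa488 anti-GST antibody and a 488 nm scan detected bound protein.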", "values": [{"sequence": "TTTTTTTTTTTTGATGCACACACCTGAACGAGTTAA [CACACA_site317]", "gcPBM binding intensity (ln)": "8.62 ± 0.32"}, {"sequence": "ATAAAAAGGAAACACACACACACACCCATATATATA [CACACA_site904]", "gcPBM binding intensity (ln)": "8.73 ± 0.44"}, {"sequence": "TTATTAATATTGCATGCACACTATATAATAATTGAA [CACACA_site8258]", "gcPBM binding intensity (ln)": "10.11 ± 0.057"}, {"sequence": "ATATAGAACACCTGTGCATGCAAGTGCTAAAAAATT [TGCATGCA_site213]", "gcPBM binding intensity (ln)": "10.175 ± 0.007"}, {"sequence": "TACTTTCAAAAGATCACACATATATATATATATATA [CACACA_site5630]", "gcPBM binding intensity (ln)": "10.39 ± 0.085"}, {"sequence": "AAAAAAAAAAAATTCACACACATATAAAAAATTAAG [CACACA_site728]", "gcPBM binding intensity (ln)": "8.39 ± 0.45"}, {"sequence": "TCCTTTTTTAAAAGTTGTACATTATTGTTATTTGTT [XGTACX_site4686]", "gcPBM binding intensity (ln)": "8.65 ± 0.3"}, {"sequence": "TGTCATTTAATTTTTTGTACGAAAAAAACATATAAA [XGTACX_site4952]", "gcPBM binding intensity (ln)": "8.6 ± 0.24"}, {"sequence": "TTTTATCGTTTTTTTTTTTTTTTTTTTTTTTTTTTT [CACACA_negctrl_site1309]", "gcPBM binding intensity (ln)": "9.06 ± 0.092"}, {"sequence": "TTTTTTTTTTTTTTTTGTACATATTTTAATTTGTTT [XGTACX_site6297]", "gcPBM binding intensity (ln)": "8.05 ± 0.4"}, {"sequence": "AAAAGGAACAGACACACACACATATATAAATATGTA [CACACA_site7656]", "gcPBM binding intensity (ln)": "8.4 ± 0.59"}, {"sequence": "TACACATACAGACATACACACATACACATATACACA [CACACA_site6918]", "gcPBM binding intensity (ln)": "8.66 ± 0.38"}, {"sequence": "ACTTCCTATATTTATGCATGCATTTTATTAAAAAAT [TGCATGCA_site747]", "gcPBM binding intensity (ln)": "9.92 ± 0.16"}, {"sequence": "TTTTTTTTTTGATGTTGTACATATATATTATATAAT [XGTACX_site2765]", "gcPBM binding intensity (ln)": "8.55 ± 0.4"}, {"sequence": "AAATTAAATGTAAGCACACATAAATTATACTCATAT [CACACA_site5782]", "gcPBM binding intensity (ln)": "8.36 ± 0.33"}, {"sequence": "TAATTTTTTTTTTTTTTTTTTTTTTTTTTTTTCCTT [CACACA_negctrl_site1095]", "gcPBM binding intensity (ln)": "7.8 ± 0.61"}, {"sequence": "ATAAAAAAATATAAATGTACATATATATATATATAT [XGTACX_site5620]", "gcPBM binding intensity (ln)": "10.2 ± 0.2"}, {"sequence": "AATGTTTTTGTGAGATGTATAAATTTTATTTTATTT [XGTACX_negctrl_site413]", "gcPBM binding intensity (ln)": "8.38 ± 0.38"}, {"sequence": "AAAAATATATAAAGAAAAAGAATATAATATAAAATA [GTGCAC_negctrl_site208]", "gcPBM binding intensity (ln)": "8.53 ± 0.38"}, {"sequence": "GTTAATATACTTAATACACACACGAATATATATAAA [CACACA_site1181]", "gcPBM binding intensity (ln)": "8.69 ± 0.35"}, {"sequence": "TAAGTTTTGTTTTTTTGTACTCATTCATACTATCAT [XGTACX_site3638]", "gcPBM binding intensity (ln)": "8.87 ± 0.49"}, {"sequence": "AGTGTGCTCAGCTTAGCACAAATTGGAATACCATGT [CACACA_negctrl_site367]", "gcPBM binding intensity (ln)": "8.63 ± 0.4"}, {"sequence": "CAACAAAAGTTATTTACACACAAAAGGCAAGGAAAT [CACACA_site7013]", "gcPBM binding intensity (ln)": "8.94 ± 0.47"}, {"sequence": "AAATGAATTATATAATATATATAAATAAATAAATAA [CACACA_negctrl_site359]", "gcPBM binding intensity (ln)": "8.46 ± 0.18"}, {"sequence": "TAAATTAATAAACAAGTGCATATATATATATATATA", "gcPBM binding intensity (ln)": "10.2 ± 0.38"}, {"sequence": "TATGTAACCTGTTTTACACACCCCCACCCCCCTCTT [CACACA_site319]", "gcPBM binding intensity (ln)": "10.3 ± 0.17"}, {"sequence": "ATTTTTTTATAAAATTTTTATATAATTTATTATAAA [GTGCAC_negctrl_site96]", "gcPBM binding intensity (ln)": "8.16 ± 0.52"}, {"sequence": "TATATATATATATGTTGTACATATTTAAATGTTTAT [XGTACX_site5437]", "gcPBM binding intensity (ln)": "10.2 ± 0.2"}, {"sequence": "TAAAATTTACAACACTGTACTTGAATTTATCTTTAA [XGTACX_site241]", "gcPBM binding intensity (ln)": "8.25 ± 0.37"}, {"sequence": "ATATATATATATATATGTACATATATATATGTATAT [XGTACX_site3959]", "gcPBM binding intensity (ln)": "10.2 ± 0.33"}, {"sequence": "TGGAAAATTATTAACACACACATATAAATATATATA [CACACA_site46]", "gcPBM binding intensity (ln)": "8.4 ± 0.45"}, {"sequence": "AGGATACACGGACACACACACATATATATATATATA [CACACA_site4654]", "gcPBM binding intensity (ln)": "10.2 ± 0.28"}, {"sequence": "TTTTTTTTTTTTTCAAGTACATATATATATATATAA [XGTACX_site2098]", "gcPBM binding intensity (ln)": "8.44 ± 0.45"}, {"sequence": "GAAGAAAAATAAAAAGTGCAAAAAAAGTAAAAATTT [GTGCAC_site9897]", "gcPBM binding intensity (ln)": "8.95 ± 0.49"}, {"sequence": "TTCATATTTCATATATGTACTTATGTTCAATATAGT [XGTACX_site3811]", "gcPBM binding intensity (ln)": "8.31 ± 0.3"}, {"sequence": "TCATAAAAGATTAAGTGTACATGTGCTACTCTTATA [XGTACX_site6255]", "gcPBM binding intensity (ln)": "8.34 ± 0.25"}, {"sequence": "TATTATTATTATTATTTTAAAAGAAATAAAAATATG [XGTACX_negctrl_site119]", "gcPBM binding intensity (ln)": "8.1 ± 0.39"}, {"sequence": "AAAAAAAAAAAAAAAACACACAAACATCAAATTACT [CACACA_site6950]", "gcPBM binding intensity (ln)": "8.69 ± 0.24"}, {"sequence": "AAAAAAAACGGACACACACACATACAAAATATATAT [CACACA_site4910]", "gcPBM binding intensity (ln)": "8.7 ± 0.38"}, {"sequence": "AAAATAATAATAGGCACACATATATATATATATATA [CACACA_site2058]", "gcPBM binding intensity (ln)": "10.1 ± 0.33"}, {"sequence": "CATATATAAAAAAACACACACATATATATATATATA [CACACA_site1195]", "gcPBM binding intensity (ln)": "10.2 ± 0.61"}, {"sequence": "CTTACATAAAATATCACACACATAAAAAAACAATAT [CACACA_site1901]", "gcPBM binding intensity (ln)": "8.87 ± 0.39"}, {"sequence": "CTCATCCTTACATACACACACATATATATATATATA [CACACA_site103]", "gcPBM binding intensity (ln)": "10.2 ± 0.29"}, {"sequence": "ATTTATTTTATTTTCACACACAAAAATAAATATCCG [CACACA_site2414]", "gcPBM binding intensity (ln)": "8.44 ± 0.44"}, {"sequence": "TATATATCGCATAAAACACACAAAAAAAAAATTAAA [CACACA_site7767]", "gcPBM binding intensity (ln)": "8.35 ± 0.59"}, {"sequence": "ATATATATGTATATATGTACATATATGTATATATAT [XGTACX_site4772]", "gcPBM binding intensity (ln)": "8.66 ± 0.17"}, {"sequence": "ATTATTTAGAAATGAGCACACAAAAAGAAGAATTTT [CACACA_site7913]", "gcPBM binding intensity (ln)": "8.65 ± 0.52"}, {"sequence": "AATATATATTTGTGTACACATTATATATATATATAT [CACACA_site6103]", "gcPBM binding intensity (ln)": "10 ± 0.35"}, {"sequence": "AATATTTATTTTATATGTACATAATTTATTTTTAAT [XGTACX_site776]", "gcPBM binding intensity (ln)": "8.63 ± 0.32"}, {"sequence": "AAATAAAATAAAAACATGCACACTTTATTTTTTTTA [CACACA_site2800]", "gcPBM binding intensity (ln)": "8.49 ± 0.26"}, {"sequence": "AAAATATAATATAATGCACACATAAAAAAAAAAAAA [CACACA_site7989]", "gcPBM binding intensity (ln)": "8.52 ± 0.49"}, {"sequence": "TTAAAAAGAAAGTTCACACACATATATATGACGGAA [CACACA_site2602]", "gcPBM binding intensity (ln)": "8.93 ± 0.45"}, {"sequence": "ATATATATATATAGTTGTACTTAATTTTATATGTTA [XGTACX_site5256]", "gcPBM binding intensity (ln)": "10.2 ± 0.15"}, {"sequence": "ATATATATATATTGTACACACATTTATGCATATATA [CACACA_site5738]", "gcPBM binding intensity (ln)": "9.97 ± 0.3"}, {"sequence": "GTAATTTTATATGGTTGTACATATATATATATATAT [XGTACX_site6659]", "gcPBM binding intensity (ln)": "10.2 ± 0.18"}, {"sequence": "TATTTTAACTTCTCATGTACATATATTATGTCTATA [XGTACX_site249]", "gcPBM binding intensity (ln)": "9.01 ± 0.39"}]}]}
